Measurements taken from the supplement of paper PMC10515830.
Where a name gives a salt, the structure may show the parent alone.

What was measured:
Details in all cases: 10 µM; exposure time 6 h
[1] = system: Danio rerio larvae (5 dpf); assay: difference in excitability vs DMSO (percentage points); higher = more excitable than DMSO
Procedure, shortened: (§1)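 Library compounds were tested at 10 µM final in 100 µL egg water on wild-type 5 dpf zebrafish larvae in 96-well plates for 6 h, with 48 larvae per compound. After 3 h, plates at 28.5 ℃ were imaged every 6 s during a 3-h run of moving lines and 100 ms, 400Hz tones. Behaviours were quantified by Z-LaP Tracker and reported as the compound mean less the vehicle control mean, in percentage points.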

[2] = system: Danio rerio larvae (5 dpf); assay: difference in startle response vs DMSO (percentage points); higher = stronger startle than DMSO
Procedure, shortened: as §1

[3] = system: Danio rerio larvae (5 dpf); assay: difference in activity during first hour vs DMSO (percentage points); higher = more activity than DMSO
Procedure, shortened: as §1

[4] = system: Danio rerio larvae (5 dpf); assay: difference in habituation to acoustic stimuli vs DMSO (percentage points); higher = more habituation than DMSO
Procedure, shortened: as §1

[5] = system: Danio rerio larvae (5 dpf); assay: difference in combined optomotor response to red, green and blue moving lines vs DMSO (percentage points); higher = stronger optomotor response than DMSO
Procedure, shortened: as §1

Row | SMILES | difference in excitability [1] | difference in startle response [2] | difference in activity during first hour [3] | difference in habituation to acoustic stimuli [4] | difference [5]
1 | CC[C@]1(O)C[C@H]2CN(CCc3c([nH]c4ccccc34)[C@@](C(=O)OC)(c3cc4c(cc3OC)N(C=O)[C@H]3[C@@](O)(C(=O)OC)[C@H](OC(C)=O)[C@]5(CC)C=CCN6CC[C@]43[C@@H]65)C2)C1 [Vincristine (sulfate)] | 3.18 | 3.21 | -4.31 | -2.03 | 1.46
2 | COc1ccc(CC(C)NCC(O)c2ccc(O)c(NC=O)c2)cc1 (stereo not given) [Formoterol (hemifumarate hydrate)] | 9.74 | -13.1 | 49.1 | -7.8 | 1.18
3 | CCN(CC)CCOC(=O)C1(C2CCCCC2)CCCCC1 [Dicyclomine (hydrochloride)] | 9.55 | -4.86 | -8.86 | -5.06 | -3.96
4 | CC1=C(/C=C/C(C)=C/C=C/C(C)=C/C(=O)O)C(C)(C)CCC1 [all-trans Retinoic Acid] | 7.11 | -8.47 | -4.15 | -13.5 | 6.48
5 | c1ccc2c(CC3=NCCN3)cccc2c1 [Naphazoline (hydrochloride)] | 10.4 | -5.95 | 0.867 | -2.18 | -3.73
6 | C=CC1=C(C(=O)O)N2C(=O)[C@@H](NC(=O)/C(=N\O)c3csc(N)n3)[C@H]2SC1 [Cefdinir] | 6.83 | 5.77 | 6.72 | -1.11 | 4.15
7 | O=c1[nH]c(=O)n([C@H]2C[C@H](O)[C@@H](CO)O2)cc1I [Idoxuridine] | 6.91 | 0.604 | -3.04 | 5.55 | 2.86
8 | Nc1cccc2c1CN(C1CCC(=O)NC1=O)C2=O (stereo not given) [Lenalidomide] | -0.5 | 7.32 | 0.485 | -0.169 | 5.58
9 | Oc1c(Cl)cc(Cl)c(Cl)c1Cc1c(O)c(Cl)cc(Cl)c1Cl [Hexachlorophene] | 8.13 | -9.45 | -18.6 | -9.66 | -15.6
10 | NC(=O)c1ncn([C@@H]2O[C@H](CO)[C@@H](O)[C@H]2O)n1 [Ribavirin] | 3.64 | -0.473 | 21.8 | -4.01 | 5.68
11 | CN1CCN(C2=Nc3cc(Cl)ccc3Nc3ccccc32)CC1 [Clozapine] | 9.35 | -11.3 | 37.7 | -6.72 | 5.08
12 | O=C(O)C[C@H](O)C[C@H](O)/C=C/c1c(C2CC2)nc2ccccc2c1-c1ccc(F)cc1 [Pitavastatin (calcium salt)] | 10.2 | -3.29 | 4.76 | -3.94 | 13.1
13 | FCOC(C(F)(F)F)C(F)(F)F [Sevoflurane] | -1.7 | 2.93 | 0.0224 | 4.17 | -3.43
14 | CNCC(O)c1ccc(OC(=O)C(C)(C)C)c(OC(=O)C(C)(C)C)c1 (stereo not given) [Dipivefrin (hydrochloride)] | -3.61 | -15.1 | 46.2 | -2.07 | 2.48
15 | CNCC(=O)OCc1cccnc1N(C)C(=O)OC(C)[n+]1cnn(C[C@](O)(c2cc(F)ccc2F)[C@@H](C)c2nc(-c3ccc(C#N)cc3)cs2)c1 (stereo not given in full) [Isavuconazonium (sulfate)] | 28.4 | 4.1 | -13.1 | -2.82 | -5.6
16 | CC(C)NCC(O)COc1ccc(CCOCC2CC2)cc1 (stereo not given) [Betaxolol (hydrochloride)] | 2.57 | 2.31 | 11.4 | -2.52 | 6.22
17 | CC(=O)Nc1ccc(O)cc1 [Acetaminophen] | -1.23 | -0.558 | -0.87 | -5.65 | -2.34
18 | O=C1Nc2ccc(Cl)cc2[C@@](C#CC2CC2)(C(F)(F)F)O1 [Efavirenz] | 10.7 | -10.7 | -17.8 | -12.8 | -17.4
19 | CC(=O)Oc1cc2c(s1)CCN(C(C(=O)C1CC1)c1ccccc1F)C2 (stereo not given) [Prasugrel] | -1.17 | 0.187 | -0.362 | 8.33 | 9.86
20 | O=c1[nH]cnc2c1ncn2[C@H]1CC[C@@H](CO)O1 [Didanosine] | 1.69 | -3.05 | 4.04 | -1.02 | 4.2
21 | C[C@]12C=CC(=O)C=C1CC[C@@H]1[C@@H]2[C@@H](O)C[C@@]2(C)[C@H]1CC[C@]2(O)C(=O)CO [Prednisolone] | 1.41 | 3.42 | 13.7 | 0.15 | 7.45
22 | CSc1ccc2c(c1)N(CCC1CCCCN1C)c1ccccc1S2 (stereo not given) [Thioridazine (hydrochloride)] | 19.8 | -0.778 | 12.9 | -8.21 | -5
23 | C[C@H]1[C@H](NC(=O)/C(=N\OC(C)(C)C(=O)O)c2csc(N)n2)C(=O)N1S(=O)(=O)O [Aztreonam] | -7.88 | 8.41 | 8.84 | 5.95 | -0.4
24 | C#CCN[C@@H]1CCc2ccccc21 [Rasagiline] | 3.5 | 1.96 | 10.2 | 4.46 | 6.27

Row | SMILES | difference in excitability [1] | difference in startle response [2] | difference in activity during first hour [3] | difference in habituation to acoustic stimuli [4] | difference [5]
25 | C=CC1=C(C(=O)O)N2C(=O)[C@@H](NC(=O)/C(=N\OCC(=O)O)c3csc(N)n3)[C@H]2SC1 [Cefixime] | -0.725 | -0.605 | 11.6 | 8.39 | 10.8
26 | CC(C)CCCCC(=O)N[C@@H](CCNCS(=O)(=O)O)C(=O)N[C@H](C(=O)N[C@@H](CCNCS(=O)(=O)O)C(=O)N[C@H]1CCNC(=O)[C@H]([C@@H](C)O)NC(=O)[C@H](CCNCS(=O)(=O)O)NC(=O)[C@H](CCNCS(=O)(=O)O)NC(=O)[C@H](CC(C)C)NC(=O)[C@@H](CC(C)C)NC(=O)[C@H](CCNCS(=O)(=O)O)NC1=O)[C@@H](C)O.CC[C@@H](C)CCCCC(=O)N[C@@H](CCNCS(=O)(=O)O)C(=O)N[C@H](C(=O)N[C@@H](CCNCS(=O)(=O)O)C(=O)N[C@H]1CCNC(=O)[C@H]([C@@H](C)O)NC(=O)[C@H](CCNCS(=O)(=O)O)NC(=O)[C@H](CCNCS(=O)(=O)O)NC(=O)[C@H](CC(C)C)NC(=O)[C@@H](CC(C)C)NC(=O)[C@H](CCNCS(=O)(=O)O)NC1=O)[C@@H](C)O [Colistin Methanesulfonate (sodium salt)] | 20.4 | -4.76 | 4.65 | 0.808 | -2.32
27 | OC[C@H]1NC[C@H](O)[C@@H](O)[C@H]1O [1-Deoxygalactonojirimycin (hydrochloride)] | 1.33 | 1.49 | 16.8 | 3.98 | 3.06
28 | O=C1c2cccc3c2[C@H](CCC3)CN1[C@@H]1CN2CCC1CC2 [Palonosetron (hydrochloride)] | 16.7 | -3.75 | 19.7 | 2.14 | 4.37
29 | Cc1ccc(-c2cc(C(F)(F)F)nn2-c2ccc(S(N)(=O)=O)cc2)cc1 [Celecoxib] | 6.16 | -9.06 | 2.67 | -10.4 | -6.28
30 | O=P(O)(O)C(O)(Cc1cccnc1)P(=O)(O)O [Risedronate (sodium salt)] | 3.7 | 4.04 | 24.7 | -2.36 | 9.6
31 | OC[C@H]1O[C@@H](n2cnc3c2N=CNC[C@H]3O)C[C@@H]1O [Pentostatin] | 4.36 | -6.74 | 2.27 | 0.584 | 3.35
32 | Cc1cccc(C)c1OCC(C)N (stereo not given) [Mexiletine (hydrochloride)] | 9.5 | 1.48 | -2.5 | -10.3 | 1.04
33 | CCN(Cc1ccncc1)C(=O)C(CO)c1ccccc1 (stereo not given) [Tropicamide] | 1.51 | -4.55 | 14.3 | -1.41 | 6.16
34 | CCc1cc2c(cc1CC)CC(NC[C@H](O)c1ccc(O)c3[nH]c(=O)ccc13)C2 [Indacaterol] | -0.786 | 4.28 | -1.22 | 3.2 | -2.46
35 | OCc1cc(C(O)CNCCCCCCOCCCCc2ccccc2)ccc1O (stereo not given) [Salmeterol (xinafoate)] | 12.9 | -5.05 | 20.1 | -7.62 | 7.79
36 | COC(=O)[C@H]1[C@H]2C[C@@H]3c4[nH]c5cc(OC)ccc5c4CCN3C[C@H]2C[C@@H](OC(=O)c2cc(OC)c(OC)c(OC)c2)[C@@H]1OC [Reserpine] | 24.6 | -7.69 | 9.27 | -7.61 | -10.4
37 | CCOC(=O)c1ncn2c1CN(C)C(=O)c1cc(F)ccc1-2 [Flumazenil] | 3.25 | 7.64 | 0.681 | 2.54 | 3.91
38 | O=C(O)CCNC(=O)c1ccc(/N=N/c2ccc(O)c(C(=O)O)c2)cc1 [Balsalazide] | 4.51 | 9.09 | 15 | 1.8 | 4.25
39 | COc1cc(Nc2c(C#N)cnc3cc(OCCCN4CCN(C)CC4)c(OC)cc23)c(Cl)cc1Cl [Bosutinib] | 10.4 | 1.86 | -11.7 | -5.15 | 2.77
40 | CC(C)C(=O)Oc1ccc(CO)cc1[C@H](CCN(C(C)C)C(C)C)c1ccccc1 [Fesoterodine (fumarate)] | 4.21 | -11.4 | 2.92 | -7.33 | -6.79
41 | OC(c1cc(C(F)(F)F)nc2c(C(F)(F)F)cccc12)C1CCCCN1 (stereo not given) [Mefloquine (hydrochloride)] | 20.8 | -3.76 | -1.02 | -0.417 | -0.0553
42 | O=C(O)COCCN1CCN([C@H](c2ccccc2)c2ccc(Cl)cc2)CC1 [(R)-Cetirizine (hydrochloride)] | 5.78 | -3.02 | -1.26 | 6.23 | 5.37
43 | O=C(O)Cc1ccccc1Nc1c(Cl)cccc1Cl [Diclofenac (sodium salt)] | 17.2 | -1.39 | 2.16 | -5.15 | 2.67
44 | CNS(=O)(=O)CCc1ccc2[nH]cc(C3CCN(C)CC3)c2c1 [Naratriptan (hydrochloride)] | 8.93 | 2.03 | -1.59 | 7.18 | -2.72
45 | CN(N=O)C(=O)N[C@@H](C=O)[C@@H](O)[C@H](O)[C@H](O)CO [Streptozotocin] | -0.24 | -1.97 | -9.76 | -6.76 | -1.53
46 | Cc1[nH]c2ccccc2c1CCNCc1ccc(/C=C/C(=O)NO)cc1 [Panobinostat] | 7 | -4.96 | -8.62 | 3.43 | 1.65
47 | Cc1ccc(C(=O)c2cc(O)c(O)c([N+](=O)[O-])c2)cc1 [Tolcapone] | 5.24 | -9.07 | 8.3 | -6.19 | -0.989
48 | Cc1c(OCC(F)(F)F)ccnc1C[S+]([O-])c1nc2ccccc2[nH]1 (stereo not given) [Lansoprazole] | 8.61 | -2.87 | 1.57 | -2.95 | 6.61
